Sfp inh: blocks B. subtilis Sfp PPTase activity; Q9F4F7; Potency, µM, inactives show largest response in the series, negative = inhibition, usual class: inhibitors; hit rate 3.5% among 310,000; AID 1490; Biochemical Sfp PPTase activity, qHTS;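 further: the enzyme is Sfp with the accession as filed and its product quenches rhodamine fluorescence; 0% = enzyme reaction without inhibitor and -100% = no enzyme wells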
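Reaction rates are the 30-min fluorescence difference (ex 525, em 598 nm) in wells containing 15 nM Sfp, 5 uM rhodamine-CoA and 12.5 uM BHQ-2-YbbR at pH 7.6 with 10 mM MgCl2.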
BAZ2B inh: blocks human BAZ2B | Potency, µM (top dose mostly 114 µM), inactives show at the top dose activity change, negative = inhibition, usual class: inhibitors | AlphaScreen BAZ2B-H3K14Ac peptide displacement | hit rate 4.4% among 360,000 | Q9UIF8; further: on the % scale 0 is the no-effect control and ±100 the full control effect; nearly all actives have a fitted effect of over 60% in size
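Multi-concentration screen (max 110 uM) measuring displacement of acetylated histone H3 peptide from BAZ2B by AlphaScreen, using 50 nM protein, 50 nM peptide and 10 ug/mL streptavidin donor plus Ni-chelate acceptor beads.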
HP1b chromo inh: inhibitors of HP1-beta chromodomain binding to methylated histone tails. hit rate 0.56% among 390,000. AlphaScreen HP1-beta / biotin-H3K9me3 peptide binding. Potency, µM (doses to about 114 µM), for inactives: at the top dose activity change, negative = inhibition, usual class: inhibitors; further: nearly all actives have a fitted effect of over 70% in size
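HP1-beta protein (50 nM final) preincubated 30 min at room temperature with biotinylated H3(1-18)K9me3 peptide (50 nM) in PBS pH 7.4, 0.01% Tween-20, then compound added for 30 min. AlphaScreen streptavidin donor/nickel chelate acceptor beads (10 ug/mL final), 30 min dark, luminescence read.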
JMJD2A Tudor inh: blocks the human JMJD2A Tudor domain; O75164; AID 504339; AlphaScreen JMJD2A-Tudor / H3K4me3 peptide binding; Potency, µM (highest dose often 114 µM), inactives show at the top dose activity change, negative = inhibition, actives largely listed as inhibitors; hit rate 4.4% among 390,000; further: on the % scale 0 is the no-effect control and ±100 the full control effect; nearly all actives have a fitted effect of over 50% in size
G9a inh: blocks human histone lysine methyltransferase G9a; AID 504332; Potency, µM (titrated, usually from 102 µM), inactives show top-dose activity, negative = inhibition, hits mostly inhibitors; Q96KQ7; hit rate 8.8% among 350,000; G9a H3K9 monomethylation, AlphaScreen, 2 h; further: on the % scale 0 is the no-effect control and ±100 the full control effect; nearly all actives have a fitted effect of over 75% in size
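Methyltransferase reactions run at room temperature for 2 h (20 nM enzyme, 500 nM biotin-H3K9 peptide, 20 uM SAM) after a 15 min compound preincubation; product detected by AlphaScreen beads and anti-H3K9me1 antibody.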
* hit, by the source's call; [ ] = another dose, or the depositor's remark. Compounds with a hit are over-represented: about 12% of the library has one in this group of screens. The call rests on the fitted dose curve; in most records, active means well fitted curve in the direction sought with a large enough effect; inconclusive means small, poorly fitted or top-dose-only effect, or another doubt; inactive means no such curve, though single readings can be large; an effect the other way counts as inactive or inconclusive. Potency means the concentration at half of the fitted maximal effect.

`O=[N+]([O-])c1ccc(Sc2n[nH]c(-c3ccncc3)n2)nc1` gave Sfp inh inconclusive, BAZ2B inh -1%, HP1b chromo inh 36%, JMJD2A Tudor inh -9% and G9a inh 45µM*.
Screening Cc1ccccc1-n1c(C)nnc1SC(C)C(=O)NCC1CCCO1 (centres undefined) returned BAZ2B inh -3%, HP1b chromo inh 52%, JMJD2A Tudor inh 12% and G9a inh -3%[12.7 µM].
Screening O=C(COc1ccc(Cl)cc1Cl)NCC(=O)N/N=C/c1c[nH]c2ccccc12 returned Sfp inh 0%, BAZ2B inh -20%, HP1b chromo inh 12%, JMJD2A Tudor inh -15% and G9a inh 4%[59 µM].
Cc1nc([N+](=O)[O-])c(SCC(O)CCl)n1Cc1ccc(Cl)cc1 (centres undefined) was read as Sfp inh 23%, BAZ2B inh -36%, HP1b chromo inh 24%, JMJD2A Tudor inh -20%[11.4 µM] and G9a inh 28µM*.
`Cc1ccccc1C(=O)N1CCCN(C(=O)c2ccccc2C)CC1` gave Sfp inh 18%, BAZ2B inh 8%, HP1b chromo inh 59%, JMJD2A Tudor inh 1% and G9a inh 3%[59 µM].
`O=C(COC(=O)CCc1nc2ccccc2s1)NC(=O)NCc1ccco1` gave Sfp inh -25%, BAZ2B inh 50µM*, HP1b chromo inh -9%, JMJD2A Tudor inh -33% and G9a inh -1%.
Screening O=C(CSc1nc2ccccc2s1)Nc1ccc(Cl)c(S(=O)(=O)N2CCOCC2)c1 returned Sfp inh 7%, BAZ2B inh -23%, HP1b chromo inh 17%, JMJD2A Tudor inh -15% and G9a inh inconclusive.
For CN(C)/N=C/c1c(O)ccc2ccccc12 the results were Sfp inh -4%, BAZ2B inh 45µM*, HP1b chromo inh inconclusive, JMJD2A Tudor inh 56µM* and G9a inh 10µM*.
`O=C(N/N=C/c1cccc([N+](=O)[O-])c1)c1ccc2c(c1)OCCO2` gave Sfp inh -6%, BAZ2B inh 0%, HP1b chromo inh 12%, JMJD2A Tudor inh -5% and G9a inh -24%[59 µM].
For Fc1ccc(C2Nc3cccc4cccc(c34)N2)cc1 the results were Sfp inh inconclusive, BAZ2B inh inconclusive, HP1b chromo inh inconclusive, JMJD2A Tudor inh inconclusive and G9a inh -37%[2.33 µM].
COC(=O)Cn1c(C)c(/C=C/c2cc[n+](C)cc2)c2ccccc21 was read as Sfp inh 3%, BAZ2B inh inconclusive, HP1b chromo inh inconclusive, JMJD2A Tudor inh inconclusive and G9a inh 40µM*.
Screening CCOc1ccc(NC(=S)C(C#N)=C2N(C)c3ccccc3N2C)cc1 returned Sfp inh -16%, BAZ2B inh -31%, HP1b chromo inh 24%, JMJD2A Tudor inh 0% and G9a inh 32µM*.
Screening CC(=O)c1c(C)oc2c1cc(NS(=O)(=O)c1ccc(C(C)(C)C)cc1)c1ccccc12 returned BAZ2B inh -29%, HP1b chromo inh 15%, JMJD2A Tudor inh -31% and G9a inh -9%[59 µM].
`CC(=O)Nc1ccc(NC(=O)CCc2ccc(C)o2)cc1` gave Sfp inh 7%, BAZ2B inh -19%, HP1b chromo inh 21%, JMJD2A Tudor inh -7% and G9a inh 19%.
Screening O=C(O)c1c[nH]c2ccc([N+](=O)[O-])cc2c1=O returned HP1b chromo inh 0% and JMJD2A Tudor inh 79µM*.
Screening Cc1sc(NC(=S)NC(=O)c2ccco2)c(C#N)c1C returned Sfp inh 40µM*, BAZ2B inh -2%, HP1b chromo inh 28%, JMJD2A Tudor inh -11% and G9a inh 35µM*.
Screening Cc1cc(N2C(=O)C(O)=C(C(=O)c3ccco3)C2c2cccc(Cl)c2)no1 (centres undefined) returned Sfp inh -13%, BAZ2B inh inconclusive, HP1b chromo inh -1%[57 µM], JMJD2A Tudor inh -24% and G9a inh -11%[0.0925 µM].
Oc1c(C=C2N=c3ccccc3=N2)sc(=S)n1-c1ccccc1 was read as Sfp inh 79µM*, BAZ2B inh 10%, HP1b chromo inh 23%, JMJD2A Tudor inh -15% and G9a inh -3%[59 µM].
`CCN1C(=O)/C(=C\c2cccc(OC(=O)c3ccco3)c2)SC1=S` gave Sfp inh 7%, BAZ2B inh 1%, HP1b chromo inh inconclusive, JMJD2A Tudor inh inconclusive and G9a inh -9%.
`CC(=O)N1C(=O)CC(C)N(C(C)=O)c2ccc([N+](=O)[O-])cc21` (centres undefined) gave Sfp inh -4%, BAZ2B inh -2%, HP1b chromo inh 44%, JMJD2A Tudor inh inconclusive and G9a inh 20µM*.
CCN(CC)S(=O)(=O)c1ccc(N2CCOCC2)c(NC(=O)CN2C(=O)NC(C)(c3ccccc3)C2=O)c1 (centres undefined) was read as BAZ2B inh 6%, HP1b chromo inh 38%, JMJD2A Tudor inh -20% and G9a inh 16µM*.
`COc1cc(SC)ccc1C(=O)NC1CCCc2ccccc21` (centres undefined) gave Sfp inh -22%, BAZ2B inh 0%, HP1b chromo inh 81%, JMJD2A Tudor inh 5% and G9a inh 6%.
Screening CCCOC(=O)c1c(NC(=O)C2C3C=CC(C3)C2C(=O)O)sc2c1CCC(C)C2 (centres undefined) returned Sfp inh 40µM*, BAZ2B inh inconclusive, HP1b chromo inh inconclusive, JMJD2A Tudor inh 28µM* and G9a inh 8.9µM*.
C#CCOCCOCCOCCNc1nc(N2CCN(C(=O)C([C@@H](C)CC)n3cc(C(N)COC(=O)C(F)(F)F)nn3)CC2)nc(N2CCN(C(=O)[C@H](CCCCN)n3cc(C(N)[C@H](C)CC)nn3)CC2)n1 (some centres undefined) was read as HP1b chromo inh 18% and JMJD2A Tudor inh 56µM*.
Screening Cc1ccc2c(n1)sc1c(-c3ccc(Br)cc3)c(C#N)c(N)nc12 returned Sfp inh inconclusive, BAZ2B inh 5%[57.1 µM], HP1b chromo inh 55%, JMJD2A Tudor inh -10% and G9a inh -14%[12.7 µM].
COc1ccc(CN2CCN(C(=O)c3ccc4c(c3)CCC4)CC2)cc1OC was read as HP1b chromo inh 7% and JMJD2A Tudor inh -23%.
COc1ccc(C(=O)NC2CCCc3c2cnn3-c2cc(F)cc(F)c2)c(OC)c1OC (centres undefined) was read as Sfp inh 4%, BAZ2B inh -23%, HP1b chromo inh 45%, JMJD2A Tudor inh -13% and G9a inh 14%.
CCSc1nnc(NC(=O)CSc2nc(C)cc(C)n2)s1 was read as Sfp inh 16%, BAZ2B inh 2%, HP1b chromo inh 53%, JMJD2A Tudor inh -4% and G9a inh -1%[59 µM].
`Nc1c(C(=O)Nc2ccccc2)sc2ncc([N+](=O)[O-])cc12` gave Sfp inh 19%, BAZ2B inh 3%, HP1b chromo inh 10%, JMJD2A Tudor inh -28% and G9a inh 4%.
For Fc1cc(F)cc(-c2oncc2-c2nnnn2-c2ccccc2)c1 the results were Sfp inh 27%, BAZ2B inh 3%, HP1b chromo inh 3%, JMJD2A Tudor inh 79µM* and G9a inh 7%[59 µM].
`O=C(Nc1cccc(Br)c1)C1CCCC1` gave HP1b chromo inh 58% and JMJD2A Tudor inh 8%.

Bioassay records: PubChem BioAssay, National Center for Advancing Translational Sciences (NCATS)
